Compounds with a hit are over-represented: about 21% of the library has one in this group of screens.
Pf growth 48h: P. falciparum growth inhibition at 48 hours (one generation) | P. falciparum luciferase growth in erythrocytes, 48 h | Potency, µM (titrated, usually from 28.7 µM), inactives show at the top dose activity change, negative = inhibition, usual class: inhibitors | 310,000 tested, 5.9% active; also: potency is read from the fitted curve at half-maximal effect; % is scaled to controls: 0 for no effect and ±100 for the full control effect
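Luciferase-expressing P. falciparum in infected erythrocytes (2% hematocrit, 0.1% parasitemia final) in RPMI 1640/0.5% Albumax were exposed to compound for 48 hours at 37 C, 5% CO2; growth read as luminescence.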
Shiga inhibitor: Shiga toxin inhibition. Vero cells, Shiga toxin protein synthesis inhibition reporter. inhibition, % at 38.7 µM. 290,000 tested, 9.2% active; in the data active = inhibition mostly above about 28%, no sharp cut-off; inactive = mostly below about 43%; also: 0% is about no effect
Pf growth 96h: inhibits malaria parasite growth, 96 h | P. falciparum luciferase reporter growth, 96 h | Potency, µM (top dose mostly 28.7 µM), inactives show at the highest dose activity change, negative = inhibition, usual class: inhibitors | 320,000 tested, 6.9% active | AID 504834; also: potency is read from the fitted curve at half-maximal effect; % is scaled to controls: 0 for no effect and ±100 for the full control effect
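96 h incubation, 37 C, 5% CO2, of luciferase-reporter P. falciparum-infected RBCs (2% hematocrit, 0.05% parasitemia final) with test compounds; endpoint luminescence.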
HCV inh: inhibitors of hepatitis C virus infection. Potency, µM (doses to about 41.8 µM), for inactives: at the top dose activity change, negative = inhibition, usual class: inhibitors. Huh7.5.1 HCVcc-Cre infection, luciferase reporter, 44 h. 340,000 tested, 3.4% active; also: potency is read from the fitted curve at half-maximal effect; % is scaled to controls: 0 for no effect and ±100 for the full control effect
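Compounds are dispensed onto cells plated 4 h earlier at 1,000 per well, with HCVcc-Cre virus (about 0.5 moi) added next. Following 44 h of culture, luminescent signal is measured for 15 sec after 15 min with substrate at room temperature.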
HCMV inh: human cytomegalovirus inhibition. HFF cells, HCMV-luciferase reporter, 72 h; active compounds read low. activity change, negative = inhibition, % at 57.5 µM. 410,000 tested, 4.5% active. AID 1259415; in the data active = activity change below about -60%; inconclusive = no clear call, values can overlap the other calls; inactive = above about -39%; also: % is scaled to controls: 0 for no effect and ±100 for the full control effect
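After 16 h attachment at 37C, HFF cells received test compound and HCMV-luciferase (1 PFU/cell); reporter luminescence read 72 h later, data normalized against buffer-only and known inhibitor Salinomycin.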
Cycloheximide cs: affects cycloheximide protein synthesis inhibition readout, counter-screen; cell reporter, cycloheximide protein synthesis inhibition counterscreen; max response, %; 300,000 tested, 12% active; AID 2314; in the data active = max response mostly above about 13%, no sharp cut-off; inactive = mostly below about 14%; also: read at 38.3 µM for the half of the compounds with a filed dose; 0% is about no effect
Starred values were filed as active, the others as inactive; ? = inconclusive; · = not tested or not shown; ! = not active in a repeat; [ ] = remark or other dose. Unless noted, calls follow the shape of the dose curve; as a rule, active = well fitted inhibition curve with a large enough effect; inconclusive = small, poorly fitted or top-dose-only effect, or another doubt; inactive = no such curve, though single readings can be large or run the other way.

SMILES	Pf growth 48h	Shiga inhibitor	Pf growth 96h	HCV inh	HCMV inh	Cycloheximide cs
Cc1ccccc1NC(=O)C(Cl)=C(Cl)Cl	-13%	2	-3%	?	-78*	-1
O=C(O)Cc1ccc(C(=O)c2ccccc2)s1	·	-10	-11%	-6%	21	-2
Cc1ccc(N2CN(S(=O)(=O)c3cccc([N+](=O)[O-])c3)c3nc4ccccc4nc32)cc1	-21%	-21	?	-1%	30	-2
CCN(CC)S(=O)(=O)c1ccc(N2C(=O)CC2(/C=C/c2ccccc2)C(=O)NC2CCCC2)cc1 (centres undefined)	?	-5	?	8%	-32	-2
COC(=O)/C(=C\C(=O)c1ccc([N+](=O)[O-])cc1)Nc1ccc(OC)cc1	27%	-9	27%	3%	-30	2
Cc1ccc(NC(=O)C2CCN(C(=O)NCc3ccccc3)CC2)cc1C	3%	-4	75%	9%	-18	-2
Cc1c(-c2ccccc2)nc2ccccc2c1C(=O)Oc1ccc([N+](=O)[O-])cc1	?	1	?	?	-76*	-3
Cc1ccc(C(C)C)c(OCc2ccc(C(=O)Nc3ccc(S(N)(=O)=O)cc3C)o2)c1	·	·	·	·	-18	·
CC1(C)CC(=O)c2c(-c3cccs3)n[nH]c2C1	34%	90*	27%	-2%	?	18*
COc1ccc(-c2noc(-c3ccccc3-c3ccccc3)n2)cc1	10%	-11	?	?	-37	-3
CC(=O)c1ccc(NC(=O)c2ccc(C)c(Br)c2)cc1	18%	73*	?	?	115	60*
N/C(=N\OS(=O)(=O)c1ccc(Cl)cc1)c1ccccn1	37%	56*	-11%	4%	-15	17*
COc1ccc(CCNC(=O)c2cc(-c3ccccc3O)n[nH]2)cc1OC	13µM*	3	3%[5.75 µM]	9%	?	5
C=Cc1ccc(Cn2ccn(-c3ccc(F)c(F)c3)c(=O)c2=O)cc1	·	·	·	·	-20	·
O=C(CCSCc1ccccc1F)N1CCN(c2ccccn2)CC1	27%	79*	?	2%	74	28*
Cc1ccccc1-n1ncc2c(SCC(=O)N3c4ccccc4CC3C)ncnc21 (centres undefined)	?	-5	?	?	-67*	-1
CC1CCCCN1C(=O)c1cc(-c2ccc3c(c2)OCO3)on1 (centres undefined)	213%	89*	?	7%	49	36*
CCCCNC(=S)N(C)/N=C/c1c(C)[nH]c2ccccc12	?	-8	12µM*	-10%	58	-5
COc1cc2oc3ccc(C#Cc4ccc(N)cc4)cc3c(=O)c2cc1OC	·	·	·	13µM*	65	·
Cc1cc(C)cc(NC(=O)CSc2oc(-c3ccco3)nc2S(=O)(=O)c2ccc(Cl)cc2)c1	·	·	·	·	-62*	·
CSCCC(NC(=O)c1ccccc1Cl)C(=O)OCC(=O)N1CCCC1=O (centres undefined)	0%	·	-2%	14%	-6	·
Cc1ccccc1NC(=O)c1cccc(NC(=O)c2ccco2)c1	31%	8	?	14%	16	7
CN(Cc1ccccc1)C(=O)COC(=O)C1CCN(S(=O)(=O)c2ccc(Cl)c(C(F)(F)F)c2)CC1	-17%	·	?	-2%[8.37 µM]	-66*	·
O=S(=O)(c1cccc(-c2nnc(SCc3ccc(Cl)cc3)o2)c1)N1CCCCC1	·	-25	10%	?	-15	-2
Cc1ccccc1NC(=O)CSc1c(C(C)C)cnc2c1c(=O)n(C)c(=O)n2C	·	·	·	·	-8	·
SMILES	Pf growth 48h	Shiga inhibitor	Pf growth 96h	HCV inh	HCMV inh	Cycloheximide cs
Cc1cc(N2CCC(C(N)=O)CC2)nc(-c2ccccc2)n1	·	-5	0.74µM*	?	33	-6
COC(=O)[C@H]1[C@H](CO)[C@H]2Cn3c(cccc3=O)[C@@H]1N2Cc1ccncc1	·	·	·	·	6	·
c1ccc(NC2=NCCS2)cc1	13%	28	6%	6%	-34	0
COc1cc(/C=N/Nc2ccnc(=O)[nH]2)ccc1O	-27%[0.00184 µM]	67	?	10%	149	32*
COc1cc(C=CC(=O)c2ccccc2)cc(OC)c1OC	·	·	·	·	4	·
CCC(C)(C)NC(=O)c1cc(C(=O)OC)cc([N+](=O)[O-])c1	·	-3	6%	15%	-13	-6
CC(=O)Nc1cccc(Oc2nc(C(F)(F)F)nc3ccccc23)c1	-1%	-4	2%	-14%	-22	0
Cn1ccsc1=NC(=O)c1ccc(CS(C)(=O)=O)cc1	64%	39*	50%	6%	17	12
COc1ccccc1C(=O)NNC(=O)C1CC=CCC1 (centres undefined)	80%	34	?	19%	78	25*
COc1ccc(Nc2oc(-c3ccc(COc4cccc(C)c4)o3)nc2C#N)cc1	·	·	·	·	-37	·
COc1ccc(NC(=S)Nc2cccc3cnccc23)cc1	11%	32	-7%	-7%	?	-3
CCn1c(=O)c2cc(C(=O)N(C)c3ccccc3F)sc2c2ccccc21	?	-14	?	1µM*	?	-2
CC[C@@]1(O)C(=O)OCc2c1cc1n(c2=O)Cc2cc3c(NC(=O)CN)cccc3nc2-1	?	7	7.4µM*	-17%	-98*	3
COc1ccccc1N(Cc1ccccc1)S(=O)(=O)c1cccc(C(=O)Nc2cc(C)ccn2)c1	?	58*	?	?	-90*	43*
COc1ccccc1N(Cc1ccccc1)S(=O)(=O)c1cccc(C(=O)Nc2ncccc2C)c1	12µM*	·	?	-11%	?	·
COc1cc(NC(=O)C2CCC(CNc3c(N4CCCCC4)c(=O)c3=O)CC2)cc(OC)c1 (centres undefined)	12µM*	-2	5%	-8%	141	1
Cc1c(Cn2ccnc2)c2ccccc2n1CCC(=O)O	-11%	·	?	·	·	·
COc1ccc(Nc2nc(-c3ccc4c(c3)NC(=O)CO4)cs2)cc1	?	128*	?	-16%	?	27*
COc1ccc(-c2cc(C(F)(F)F)nc(SCC(=O)N3CCCCC3C)n2)cc1OC (centres undefined)	·	·	·	·	-4	·

Assay outcomes deposited in PubChem BioAssay by National Center for Advancing Translational Sciences (NCATS).
